# Screening results (PubChem BioAssay)
# An excerpt weighted towards active compounds, which were near 9.5% of everything screened.
# NPSR antagonist: qHTS Assay for Antagonists of the Neuropeptide S Receptor: cAMP Signal Transduction; Q6W5P4; CHO-NPSR cells, cAMP TR-FRET, antagonist mode; Potency, µM (doses to about 38.3 µM), for the others: at the highest dose activity change, negative = inhibition, most hits filed as inhibitors; 1% of 220,000 active; also: nearly all actives have a fitted effect of over 50% in size
# ALDH1A1 inh: qHTS Assay for Inhibitors of Aldehyde Dehydrogenase 1 (ALDH1A1); Potency, µM (top dose mostly 75.3 µM), without a hit: at the highest dose activity, negative = inhibition, most hits filed as inhibitors; Purified ALDH1A1, NADH fluorescence, propionaldehyde substrate; AID 1030, 2008; 7.3% of 220,000 active; Aldehyde dehydrogenase 1A1 (Homo sapiens), P00352; active = well fitted inhibition curve with a large enough effect, not every such curve was filed as active; inconclusive = small, poorly fitted or top-dose-only effect, or another doubt; inactive = no such curve, though single readings can be large or run the other way;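 also: plate controls were no enzyme wells and a reference inhibitor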
# HPGD block: qHTS Assay for Inhibitors of HPGD (15-Hydroxyprostaglandin Dehydrogenase); 15-hydroxyprostaglandin dehydrogenase [NAD(+)] (Homo sapiens), P15428; purified HPGD, NADH fluorescence kinetic, PGE2 substrate; Potency, µM, for the others: at the top dose activity change, negative = inhibition, most hits filed as inhibitors; 4.3% of 150,000 active; AID 894, 2007; active = well fitted inhibition curve with a large enough effect, not every such curve was filed as active; inconclusive = small, poorly fitted or top-dose-only effect, or another doubt; inactive = no such curve, though single readings can be large or run the other way
# Target sequence (P15428 whole entry, looked up): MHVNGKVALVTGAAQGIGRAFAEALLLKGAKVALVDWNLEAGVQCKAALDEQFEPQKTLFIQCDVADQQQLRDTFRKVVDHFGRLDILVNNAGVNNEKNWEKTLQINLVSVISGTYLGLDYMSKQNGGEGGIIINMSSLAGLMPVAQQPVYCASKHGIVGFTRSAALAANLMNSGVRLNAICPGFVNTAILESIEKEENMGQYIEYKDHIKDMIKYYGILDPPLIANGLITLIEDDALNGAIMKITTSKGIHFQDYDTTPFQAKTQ
#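 NADH formation kinetics: reaction with 30 uM PGE2 and 1 mM NAD+ (final), 20 nM enzyme, Tris-HCl pH 8 with Tween 20, after 15 min compound preincubation at room temperature. Fluorescence change, last versus first of five reads.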
# Tau fibril ThT: qHTS for Inhibitors of Tau Fibril Formation, Thioflavin T Binding. Potency, µM (series often up to 57.4 µM), for inactives: top-dose activity, negative = inhibition, actives largely listed as inhibitors. recombinant tau K18 P301L, heparin-induced fibrillization, ThT fluorescence. Microtubule-associated protein tau (Homo sapiens), P10636. 2.1% of 270,000 active; also: nearly all actives have a fitted effect of over 55% in size
# Target sequence (P10636 561-689 P618L limits assumed): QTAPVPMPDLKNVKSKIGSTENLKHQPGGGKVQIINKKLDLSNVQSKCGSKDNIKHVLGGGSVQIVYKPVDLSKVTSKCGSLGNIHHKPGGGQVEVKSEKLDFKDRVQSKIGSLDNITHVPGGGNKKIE
#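 Aggregation was driven by heparin (20 uM final) acting on recombinant tau […] bearing P301L in 100 mM sodium acetate pH 7; fibrils were detected with Thioflavin T.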
# Tau fluor counter: Counterscreen qHTS for Inhibitors of Tau Fibril Formation, Fluorescence Polarization. tau K18 P301L Alexa594 fluorescence, heparin fibrillization. 0.93% of 280,000 active. Potency, µM (highest dose often 57.7 µM), for inactives: at the top dose activity change, negative = decrease; also: nearly all actives have a fitted effect of over 55% in size
#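 Human tau K18 P301L (15 uM unlabeled, 0.24 uM Alexa 594-labeled) in 100 mM sodium acetate pH 7 with 20 uM heparin, 6 hr at 37 C. ThT 30 uM added, 1 hr ambient; Alexa 594 FP and total fluorescence read at 555/632 nm.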
# Tau fibril FP: qHTS for Inhibitors of Tau Fibril Formation, Fluorescence Polarization; Microtubule-associated protein tau (Homo sapiens), P10636; K18 P301L tau heparin fibrillization, Alexa594 FP, 6 h; Potency, µM (highest dose often 57.7 µM), for inactives: at the top dose activity, negative = inhibition, usual class: inhibitors; 0.39% of 280,000 active; AID 1468, 2008; also: nearly all actives have a fitted effect of over 55% in size
#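 K18 P301L tau (15 uM unlabeled/0.24 uM Alexa 594-labeled, final) + compound + heparin 20 uM final; 100 mM NaOAc pH 7; 6 hr 37 C; ThT 30 uM final added, 1 hr RT; FP ex 555/em 632 nm.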
# The depositor's hits bear a star; u = inconclusive; x = not tested or not shown; [ ] = dose if it differs, or a comment. Unless noted, calls follow the shape of the dose curve; as a rule, active = well fitted curve in the direction sought with a large enough effect; inconclusive = small, poorly fitted or top-dose-only effect, or another doubt; inactive = no such curve, though single readings can be large; an effect the other way counts as inactive or inconclusive. Unless noted, % is scaled to controls: 0 for no effect and ±100 for the full control effect; potency is read from the fitted curve at half-maximal effect.
SMILES,NPSR antagonist,ALDH1A1 inh,HPGD block,Tau fibril ThT,Tau fluor counter,Tau fibril FP
CCOc1ccc(OCC(=O)N2CCOCC2)cc1,-7.3%[46.1 µM],-1.7%,0.1%,5.4%,9.9%,10.6%
Cc1ccccc1NC(=O)C1CCN(C(=O)c2ccc(F)cc2)CC1,x,x,x,9.4%,9.6%,0.9%
O=C(O)COc1ccc(/C=C/c2ccc3cccc([N+](=O)[O-])c3n2)cc1,-10.2%,u,-23.5%,7.94µM*,-16.3%,9.8%
Cc1ccc(NCC(=O)N=Nc2c(O)n(C)c3ccccc23)cc1,25.1%,u,x,u,-12.1%,11.9%
COc1cc(C(c2c(C)[nH][nH]c2=O)c2c(C)[nH][nH]c2=O)ccc1OC(=O)c1cccc([N+](=O)[O-])c1,-28.7%[46.1 µM],3.7%,3.3%,u,u,-1.4%
COc1ccccc1-c1cc(C(=O)N/N=C/C=C/c2ccccc2[N+](=O)[O-])c2ccccc2n1,-9.8%[46.1 µM],-5.4%,-2.1%,-9.5%,-26.8%,14.8%
Cc1ccc(S(=O)(=O)NC(CC(=O)N2CCc3ccccc32)c2ccco2)cc1 (stereo not drawn),-15.6%[46.1 µM],14.1µM*,-3.4%,-18.2%,-16.5%,4.7%
CC(C)(C)c1nc(SCC(=O)NCc2ccco2)c2ccccc2n1,-22.0%[46.1 µM],u,-17.5%,u,-9.3%,-6.8%
COc1ccc(NC(=O)c2c(C)oc3ccc(O)c(CN4CCN(C)CC4)c23)cc1Cl,x,x,x,-14.2%,-17.4%,-3.2%
CCOCCCNC(=O)C1CCN(C(=O)c2cc3sccc3n2C)CC1,x,x,x,5.9%,3.2%,5.1%
O=C(Nc1ccccc1)C1=C[C@H](c2ccc3c(c2)OCO3)C[C@H](OCc2ccc(CO)cc2)O1,54.0%,28.2µM*,x,-8.7%,-26.4%,u
CCCC(=O)Nc1ncnc2c1ncn2C1OC2COP(=O)(O)OC2C1OC(=O)CCC (stereo not drawn),x,4.7%,-17.9%,1.6%,-3.8%,1.4%
COc1ccc(C(=O)ON=C2C=C(C)C(=O)C(C)=C2)cc1,12.0%,u,x,1.8%,-1.3%,0.0%
COc1cccc(NC(=O)C2CC(=O)n3cnnc3S2)c1 (stereo not drawn),7.9%[46.1 µM],0.708µM*,15.8µM*,u,-6.3%,14.0%
CCC(C)C(=O)Nc1ccc(OC)cc1OC (stereo not drawn),0.8%[46.1 µM],7.9%,0.0%,-9.7%,-11.2%,7.1%
COc1ccc2c(c1)C1=C(CC2)C(c2ccc(C)cc2)NC(=S)N1 (stereo not drawn),-16.2%,0.398µM*,x,u,-29.8%,-4.4%
CS(=O)(=O)c1cc([N+](=O)[O-])c(Sc2nc3ccccc3[nH]2)c([N+](=O)[O-])c1,u,8.91µM*,3.55µM*,12.0%,4.7%,-1.2%
CCN(CC)S(=O)(=O)c1ccc(Oc2ccc(S(=O)(=O)N(CC)CC)cc2)cc1,-4.3%[46.1 µM],-7.6%,-3.8%,-13.6%,-18.8%,10.9%
Cc1ccc(NC(=O)NCCN2C(=O)C3C4C=CC(C4)C3C2=O)cc1 (stereo not drawn),-9.0%[46.1 µM],10µM*,-17.4%,-8.2%,-15.6%,1.0%
COCCNC(=O)C1(CC(C)C)C=CCN1C(=O)OC (stereo not drawn),x,2.9%,-5.6%,-1.8%,-2.9%,2.0%
COc1ccc(NC(=O)CSc2nnc(Cc3cccn3C)n2-c2ccc(F)cc2)cc1OC,0.0%[46.1 µM],25.1µM*,-16.1%,-0.6%,-4.9%,10.1%
O=c1c[n+](CC[n+]2cc(=O)o[nH]2)[nH]o1,x,-0.7%[13.5 µM],3.5%,x,x,x
O=C(C(Cc1ccccc1)n1cccc1)N1CCN(c2ccccc2)CC1 (stereo not drawn),-20.2%[46.1 µM],-7.7%,-11.1%,-8.7%,-15.1%,2.5%
COc1ccc(-c2ccc(C(=S)N3CCN(C(C)=O)CC3)o2)cc1,-13.6%[46.1 µM],11.2µM*,11.2µM*,28.2µM*,-27.8%,u
O=C(Nc1cccc(-c2csc(-c3ccccc3)n2)c1)c1cccs1,-20.2%[46.1 µM],-2.1%,-10.8%,u,u,14.1µM*
SMILES,NPSR antagonist,ALDH1A1 inh,HPGD block,Tau fibril ThT,Tau fluor counter,Tau fibril FP
CN(C)c1ccnc(Oc2ccc(C(C)(C)C)cc2)c1C#N,u,u,35.5µM*,-22.0%,-29.9%,-15.9%
CCc1ccc(S(=O)(=O)N2CC(=O)Nc3ccccc32)cc1,-2.5%[46.1 µM],6.0%,-2.8%,-2.5%,-14.5%,-9.8%
CS(=O)(=O)N1CCC2(CCCN(C(c3ccccc3)c3ccccc3)C2)CC1,x,11.9%,0.8%,x,x,x
COc1ccc(-c2cc(C(F)(F)F)c3c(=O)n(-c4ccccc4)[nH]c3n2)cc1,-22.7%[46.1 µM],10.2%,-16.8%,8.91µM*,u,8.4%
COc1ccc(C(=O)/C(C#N)=N/Nc2ccc([N+](=O)[O-])cc2)cc1,-13.2%,u,x,3.98µM*,u,1.3%
COc1cc(OC)nc(-n2ncc(Br)c(Br)c2=O)n1,6.31µM*,10µM*,-0.9%,10µM*,-13.4%,u
CC1CCN(C(=O)/C(=C/c2ccccc2Cl)c2ccccc2)CC1,u,u,11.2µM*,-17.7%,-13.3%,8.6%
CCCCCCCC1=Cc2ccc(F)cc2C(C(C(C)=O)C(=O)OC)N1C(=O)OC (stereo not drawn),x,13.9%,-4.9%,-1.0%,-9.9%,u
Cc1onc(-c2ccccc2)c1CNC(=O)C1COc2ccccc2O1 (stereo not drawn),5.4%,17.8µM*,x,-3.0%,-6.3%,-2.5%
COc1ccc(C)cc1NC(=O)Nc1ccccc1OCc1cc(=O)n2ccccc2n1,x,x,x,u,u,-2.1%
CCC(=O)Oc1ccc(/C=C(\C#N)c2nc3ccccc3[nH]2)cc1OC,x,x,x,u,u,-4.6%
